PubChem BioAssay (Tox21)
Values joined by “and” are separate entries in the source; they are usually repeats but may differ in a detail not shown here. Identical values can stand only once. A number with no mark means an inactive call. Results filed as inconclusive are left out. Active and inactive are the calls of the source. Unless noted, calls follow the shape of the dose curve; as a rule, active = well fitted curve in the direction sought with a large enough effect in the repeat runs; inconclusive = weak or mixed curves; inactive = no such curve, though single readings can be large; an effect the other way counts as inactive or inconclusive.

Assays:
[1] = qHTS assay to identify small molecule agonists of H2AX - cell viability counter screen (AID 1224847; calls by dose curve; also: nearly all actives have a fitted effect of over 30% in size; also: potency is read from the fitted curve at half-maximal effect; as to activity change, negative = cytotoxicity: top concentration of the series differs between compounds)
Procedure, shortened: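 Quantitative HTS viability measurement: CHO-K1 wild-type cells in serum (10% FBS) medium, short 3 hr drug exposure at 37C with 0.76% DMSO, CellTiter-Glo luminescent detection.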

[2] = qHTS assay to identify small molecule antagonists of the estrogen related receptor (ERR) signaling pathway from Tox21 library (AID 1224848); also: nearly all actives have a fitted effect of over 50% in size; also: potency is read from the fitted curve at half-maximal effect
Procedure, shortened: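 Luminescent reporter read-out (ONE-Glo) from NTP's ERR cell line after 18 h treatment at 37 C with DMSO-dissolved Tox21 compounds; cells pre-plated 6 h beforehand at 2,000 per well.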

[3] = qHTS assay to identify small molecule agonists of the estrogen related receptor (ERR) signaling pathway from Tox21 library (AID 1224849; calls by dose curve; also: nearly all actives have a fitted effect of over 15% in size); settings: ERR reporter cell line, ONE-Glo luciferase, 18 h; at 92.4 µM (top of the series) unless noted
Procedure, shortened: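 Six hours post-seeding at 37 C/5% CO2, ERR cells receive DMSO-solubilised compounds; after 18 h at 37 C, ONE-Glo reagent is applied and luminescence recorded.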

[4] = qHTS RealTime-Glo MT Cell Viability Assay in HepG2 cells - 24 hour (AID 1224867); also: nearly all actives have a fitted effect of over 50% in size; also: potency is read from the fitted curve at half-maximal effect
Procedure, shortened: (§1)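 HepG2 suspension premixed with RealTime-Glo reagents is plated at 600 cells per well and left 5 h at 37 C/5% CO2. Compounds in DMSO then go in, and bioluminescence reflecting viable cell number is recorded over 40 h.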

[5] = qHTS RealTime-Glo MT Cell Viability Assay in HEK293 cells - 32 hour (AID 1224868); also: nearly all actives have a fitted effect of over 50% in size; also: potency is read from the fitted curve at half-maximal effect; as to activity change, negative = cytotoxic: top concentration of the series differs between compounds
Procedure, shortened: (§2)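 Reads taken at 0, 8, 16, 24, 32 and 40 h from the same wells. HEK293 cells (600/well) carried RealTime-Glo reagents from seeding, with compound added after a 5 h settle at 37 C.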

[6] = A CellTox Green Cytotoxicity Assay to monitor cytotoxicity in HEK293 cells - 0 hour (AID 1224869); also: nearly all actives have a fitted effect of over 50% in size; also: potency is read from the fitted curve at half-maximal effect
Procedure, shortened: (§3)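 Seeding of HEK293 cells together with cytotoxicity dye preceded a 5 h incubation at 37 C/5% CO2. Test compounds in DMSO were then added and fluorescence monitored across 40 h.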

[7] = qHTS RealTime-Glo MT Cell Viability Assay in HepG2 cells - 40 hour (AID 1224870); also: nearly all actives have a fitted effect of over 50% in size; also: potency is read from the fitted curve at half-maximal effect
Procedure, shortened: (§4)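 HepG2 cells (600/well) mixed with RealTime-Glo MT reagent, settled 5 h at 37 C/5% CO2 before compound addition. Nonlytic NanoLuc luminescence from viable-cell prosubstrate reduction read repeatedly during 40 h treatment at 37 C.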

[8] = A CellTox Green Cytotoxicity Assay to monitor cytotoxicity in HEK293 cells - 40 hour (AID 1224871); also: nearly all actives have a fitted effect of over 45% in size; also: potency is read from the fitted curve at half-maximal effect
Procedure, shortened: as §3

[9] = qHTS RealTime-Glo MT Cell Viability Assay in HEK293 cells - 16 hour (AID 1224872); also: nearly all actives have a fitted effect of over 50% in size; also: potency is read from the fitted curve at half-maximal effect; as to activity change, negative = cytotoxicity: top concentration of the series differs between compounds
Procedure, shortened: as §2

[10] = qHTS RealTime-Glo MT Cell Viability Assay in HepG2 cells - 8 hour (AID 1224873); also: nearly all actives have a fitted effect of over 55% in size; also: potency is read from the fitted curve at half-maximal effect
Procedure, shortened: as §4

[11] = qHTS RealTime-Glo MT Cell Viability Assay in HEK293 cells - 40 hour (AID 1224874); settings: RealTime-Glo luminescence; max response: hits give low values; also: nearly all actives have a fitted effect of over 50% in size; also: potency is read from the fitted curve at half-maximal effect
Procedure, shortened: (§5)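 Tox21 screen in HEK293 using RealTime-Glo MT chemistry, with cells and reagent co-dispensed. Luminescence proportional to viable cell number was captured at intervals during 40 h compound exposure at 37 C.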

[12] = A CellTox Green Cytotoxicity Assay to monitor cytotoxicity in HEK293 cells - 24 hour (AID 1224875); also: nearly all actives have a fitted effect of over 45% in size; also: potency is read from the fitted curve at half-maximal effect
Procedure, shortened: as §3

[13] = A CellTox Green Cytotoxicity Assay to monitor cytotoxicity in HepG2 cells - 16 hour (AID 1224876); also: nearly all actives have a fitted effect of over 45% in size; also: potency is read from the fitted curve at half-maximal effect
Procedure, shortened: (§6)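 Nonlytic assay: viable cells exclude the dye, so fluorescence scales with cell death. HepG2 at 600 cells/well, compounds added after 5 h, signal read across 40 h.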

[14] = qHTS RealTime-Glo MT Cell Viability Assay in HepG2 cells - 32 hour (AID 1224877); also: nearly all actives have a fitted effect of over 55% in size; also: potency is read from the fitted curve at half-maximal effect
Procedure, shortened: as §1

[15] = A CellTox Green Cytotoxicity Assay to monitor cytotoxicity in HepG2 cells - 24 hour (AID 1224878); also: nearly all actives have a fitted effect of over 45% in size; also: potency is read from the fitted curve at half-maximal effect
Procedure, shortened: as §6

[16] = A CellTox Green Cytotoxicity Assay to monitor cytotoxicity in HepG2 cells - 40 hour (AID 1224879); also: nearly all actives have a fitted effect of over 40% in size; also: potency is read from the fitted curve at half-maximal effect
Procedure, shortened: as §6

[17] = qHTS RealTime-Glo MT Cell Viability Assay in HEK293 cells - 0 hour (AID 1224880); also: nearly all actives have a fitted effect of over 45% in size; also: potency is read from the fitted curve at half-maximal effect; as to activity change, negative = cytotoxicity: top concentration of the series differs between compounds
Procedure, shortened: as §5

[18] = A CellTox Green Cytotoxicity Assay to monitor cytotoxicity in HEK293 cells - 32 hour (AID 1224881); also: nearly all actives have a fitted effect of over 40% in size; also: potency is read from the fitted curve at half-maximal effect
Procedure, shortened: as §3
% is scaled to controls: 0 for no effect and ±100 for the full control effect.

In the case of O=C1C=CC(=O)N1c1ccccc1, the Potency [1] is reported as 45 µM (active), the Potency [2] is reported as 54.5 µM (active) and the activity change, positive = activation [3] is reported as -78.1%. For the same compound, the Potency [4] was 13.8 µM (active), the Potency [5] was 11 µM (active) and the Potency [6] was “inactive”. For the same compound, the Potency [7] was 11 µM (active), the Potency [8] was 11 µM (active) and the Potency [9] was 15.5 µM (active). The Potency [10] was 19.5 µM (active), the Potency [11] was 11 µM (active) and the Potency [12] was 12.3 µM (active). The Potency [13] was 19.5 µM (active), the Potency [14] was 12.3 µM (active) and the Potency [15] was 13.8 µM (active). The Potency [16] was 12.3 µM (active) and the Potency [17] was “inactive”.

With CCCCCCCC/C=C\CCCCCCCC(=O)N(C)CC(=O)O the Potency [1] was 101 µM (active), the activity change, positive = activation [3] was -30% and the Potency [4] was “inactive”. The Potency [6] was “inactive”, the Potency [7] was “inactive” and the Potency [8] was 34.7 µM (active). The Potency [10] was “inactive”, the Potency [12] was 34.7 µM (active) and the Potency [13] was “inactive”. The Potency [14] was “inactive”, the Potency [17] was “inactive” and the Potency [18] was 34.7 µM (active).

In the case of CO[C@H]1C=CO[C@@]2(C)Oc3c(C)c(O)c4c(O)c(cc(O)c4c3C2=O)NC(=O)/C(C)=C\C=C/[C@H](C)[C@H](O)[C@@H](C)[C@@H](O)[C@@H](C)[C@H](OC(C)=O)[C@@H]1C, the Potency [1] is reported as “inactive”, the activity change, positive = activation [3] is reported as -31.9% and the Potency [4] is reported as “inactive”. For the same compound, the Potency [5] was “inactive”, the Potency [6] was “inactive” and the Potency [7] was “inactive”. The Potency [8] was “inactive”, the Potency [9] was “inactive” and the Potency [10] was “inactive”. The Potency [12] was “inactive”, the Potency [13] was “inactive” and the Potency [14] was “inactive”. The Potency [15] was “inactive”, the Potency [16] was “inactive” and the Potency [17] was 17.5 µM (active). The Potency [18] was “inactive”.

For N[C@@H](CSSC[C@H](N)C(=O)O)C(=O)O, the activity change, negative = cytotoxicity [1] was -5.28% [at 0.582 µM], the activity, negative = inhibition [2] was -3.98% [at 0.349 µM] and the activity change, positive = activation [3] was -3.33% [at 0.349 µM]. It also gave an activity change, negative = cytotoxicity [4] of -0.491% [at 0.29 µM], an activity change, negative = cytotoxic [5] of 5.6% [at 0.29 µM] and a cytotoxicity [6] of -2.52% [at 0.29 µM]. The activity change, negative = cytotoxic [7] was -2.12% [at 0.29 µM], the cytotoxicity increase [8] was 3.14% [at 0.29 µM] and the activity change, negative = cytotoxicity [9] was 13.2% [at 0.29 µM]. The activity change [12] was 7.29% [at 0.29 µM, hits give high values], the activity change, negative = cytotoxic [14] was -2.71% [at 0.29 µM] and the cytotoxicity increase [16] was 5.29% [at 0.29 µM]. For the same compound, the activity change, negative = cytotoxicity [17] was 18.3% [at 0.29 µM] and the cytotoxicity increase [18] was 2.69% [at 0.29 µM].

In the case of O=C(O)CCn1c2c(c3ccccc31)C[C@H](NS(=O)(=O)c1ccc(F)cc1)CC2, the Potency [1] is reported as “inactive”, the Potency [4] is reported as “inactive” and the Potency [5] is reported as “inactive”. The Potency [6] was “inactive”, the Potency [7] was “inactive” and the Potency [8] was “inactive”. The Potency [9] was “inactive”, the Potency [10] was “inactive” and the max response [11] was 8.69%. For the same compound, the Potency [12] was “inactive”, the Potency [13] was “inactive” and the Potency [14] was “inactive”. For the same compound, the Potency [15] was “inactive”, the Potency [17] was “inactive” and the Potency [18] was “inactive”.

In the case of CCN=c1cc2oc3cc(NCC)c(C)cc3c(-c3ccccc3C(=O)OCC)c-2cc1C, the Potency [1] is reported as 7.1 µM (active) and 31.8 µM (active), the Potency [2] is reported as 108 nM (active) and 122 nM (active) and the activity change, positive = activation [3] is reported as -79.8% and -73.2%. For the same compound, the Potency [4] was 43.5 µM (active) and 24.5 µM (active), the Potency [6] was 6.89 µM (active) and 6.92 µM (active) and the Potency [7] was 43.5 µM (active) and 21.9 µM (active). The Potency [8] was 7.73 µM (active) and 12.3 µM (active), the Potency [9] was 8.68 µM (active) and 6.17 µM (active) and the Potency [10] was 24.5 µM (active) and 21.9 µM (active). The Potency [11] was 614 nM (active) and 550 nM (active), the Potency [12] was 12.3 µM (active) and 11 µM (active) and the Potency [13] was 10.9 µM (active) and 6.17 µM (active). For the same compound, the Potency [14] was 43.5 µM (active) and 21.9 µM (active), the Potency [15] was 19.4 µM (active) and 5.49 µM (active) and the Potency [16] was 21.8 µM (active) and 6.17 µM (active). The Potency [17] was “inactive” and the Potency [18] was 10.9 µM (active) and 11 µM (active).

In the case of Cc1cc(Nc2ccc(O)cc2)ccc1N, the Potency [1] is reported as 89.4 µM (active), the Potency [2] is reported as 19.2 µM (active) and the activity change, positive = activation [3] is reported as -47.7%. For the same compound, the Potency [4] was 48.8 µM (active), the Potency [5] was 19.4 µM (active) and the Potency [6] was “inactive”. For the same compound, the Potency [8] was 24.4 µM (active), the Potency [9] was 24.4 µM (active) and the Potency [10] was 43.5 µM (active). The Potency [13] was “inactive” and the Potency [15] was “inactive”.

In the case of O=C1c2c(O)ccc([N+](=O)[O-])c2C(=O)c2c([N+](=O)[O-])ccc(O)c21, the Potency [1] is reported as 50 µM (active), the Potency [2] is reported as 15.2 µM (active) and the activity change, positive = activation [3] is reported as -80%. For the same compound, the Potency [4] was 38.5 µM (active), the Potency [5] was 24.3 µM (active) and the Potency [6] was “inactive”. The Potency [8] was “inactive”, the Potency [9] was 13.7 µM (active) and the Potency [10] was 13.7 µM (active). The Potency [11] was 24.3 µM (active), the Potency [12] was “inactive” and the Potency [13] was “inactive”. For the same compound, the Potency [15] was “inactive”, the Potency [16] was “inactive” and the Potency [17] was 43.2 µM (active). The Potency [18] was “inactive”.

For CCCCCCOc1cc(C)c(O)c(C)c1C, the Potency [1] was 102 µM (active), the Potency [2] was 61.9 µM (active) and the activity change, positive = activation [3] was -42.5%. For the same compound, the Potency [6] was “inactive”, the Potency [8] was 44.2 µM (active) and the Potency [9] was 14 µM (active). For the same compound, the Potency [11] was 19.7 µM (active), the Potency [13] was 24.8 µM (active) and the Potency [15] was 24.8 µM (active). The Potency [16] was 24.8 µM (active), the Potency [17] was “inactive” and the Potency [18] was 44.2 µM (active).

For CN1[C@@H]2CC[C@@H]1CC(OC(=O)C(CO)c1ccccc1)C2 (stereo partly specified), the Potency [1] was “inactive”, the Potency [4] was “inactive” and the Potency [5] was “inactive”. For the same compound, the Potency [6] was “inactive”, the Potency [7] was “inactive” and the Potency [8] was “inactive”. For the same compound, the Potency [9] was “inactive”, the Potency [10] was “inactive” and the max response [11] was -6.75%. For the same compound, the Potency [12] was “inactive”, the Potency [13] was “inactive” and the Potency [14] was “inactive”. For the same compound, the Potency [15] was “inactive”, the Potency [16] was “inactive” and the Potency [17] was “inactive”.

With COc1ccc(-n2nc(CCC(=O)N(C)O)cc2-c2ccc(Cl)cc2)cc1 the Potency [1] was “inactive”, the Potency [4] was “inactive” and the Potency [6] was “inactive”. The Potency [8] was “inactive”, the Potency [9] was “inactive” and the Potency [10] was “inactive”. The Potency [12] was “inactive”, the Potency [13] was “inactive” and the Potency [14] was “inactive”. For the same compound, the Potency [17] was “inactive” and the Potency [18] was “inactive”.

With CCCOc1sc(C(=O)N2CCC(c3cc(CN)ccc3F)CC2)c(C)c1Br the Potency [1] was 46.3 µM (active), the Potency [2] was 49.9 µM (active) and the activity change, positive = activation [3] was -71.6%. The Potency [4] was 22.5 µM (active), the Potency [5] was 22.5 µM (active) and the Potency [6] was “inactive”. For the same compound, the Potency [7] was 28.3 µM (active), the Potency [8] was 31.8 µM (active) and the Potency [9] was 20 µM (active). The Potency [11] was 31.8 µM (active), the Potency [12] was 22.5 µM (active) and the Potency [13] was 20 µM (active). The Potency [14] was 22.5 µM (active), the Potency [15] was 20 µM (active) and the Potency [16] was 15.9 µM (active).
